# Data reported in PubChem BioAssay (NCATS).
# Records with an inconclusive call do not appear. A call without a number means that no potency is given here. Active and inactive are the calls of the source. Calls follow the shape of the dose curve; as a rule, active = well fitted cell-killing curve with a large enough effect; inconclusive = small, poorly fitted or top-dose-only effect, or effect the other way; inactive = flat fitted curve, though single readings scatter.
# Experiments:
# Experiment in all cases: Primary qHTS to identify gynecologic anti-cancer compounds using libraries of approved drugs and bioactive compounds (AID 1345084); also: nearly all actives have a fitted effect of over 55% in size
# C33A = settings: Gynecologic cancer cell panel viability, ATPlite luminescence, 48 h; series mostly up to 57.5 µM
# Outline: (§1)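 Luminescence from the ATPlite ATP-monitoring reagent indicates viable cell number; lower signal means cytotoxicity. Cells received compound 16 h after seeding and were exposed for 48 h across five concentrations.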
# CAOV3 = settings: Gynecologic cancer cell panel viability, ATPlite luminescence, 48 h; series mostly up to 57.5 µM
# Outline: as §1
# CASKI = settings: Gynecologic cancer cell panel viability, ATPlite luminescence, 48 h; series mostly up to 57.5 µM
# Outline: as §1
# Es-2 = settings: Gynecologic cancer cell panel viability, ATPlite luminescence, 48 h; series mostly up to 57.5 µM
# Outline: as §1
# HeLa = settings: Gynecologic cancer cell panel viability, ATPlite luminescence, 48 h; series mostly up to 57.5 µM
# Outline: as §1
# Hek293T = settings: Gynecologic cancer cell panel viability, ATPlite luminescence, 48 h, control line for the selectivity index; series mostly up to 57.5 µM
# Outline: as §1
# JEG-3 = settings: Gynecologic cancer cell panel viability, ATPlite luminescence, 48 h; series mostly up to 57.5 µM
# Outline: as §1
# OV90 = settings: Gynecologic cancer cell panel viability, ATPlite luminescence, 48 h; series mostly up to 57.5 µM
# Outline: as §1
# PA-1 = settings: Gynecologic cancer cell panel viability, ATPlite luminescence, 48 h; series mostly up to 57.5 µM
# Outline: as §1
# Tov-21-G = settings: Gynecologic cancer cell panel viability, ATPlite luminescence, 48 h; series mostly up to 57.5 µM
# Outline: as §1
# Tov112D = settings: Gynecologic cancer cell panel viability, ATPlite luminescence, 48 h; series mostly up to 57.5 µM
# Outline: as §1
# SKOV3 = settings: Gynecologic cancer cell panel viability, ATPlite luminescence, 48 h; series mostly up to 57.5 µM
# Outline: as §1
# Potency is read from the fitted curve at half-maximal effect.
SMILES,Potency (C33A),Potency (CAOV3),Potency (CASKI),Potency (Es-2),Potency (HeLa),Potency (Hek293T),Potency (JEG-3),Potency (OV90),Potency (PA-1),Potency (Tov-21-G),Potency (Tov112D),Potency (SKOV3)
COc1ccc(-c2c(C)nn3c(NCCN4CCOCC4)cc(C)nc23)cc1OC,inactive,inactive,inactive,inactive,inactive,inactive,inactive,inactive,inactive,inactive,inactive,–
NS(=O)(=O)Nc1ncnc(OCCOc2ncc(Br)cn2)c1-c1ccc(Br)cc1,inactive,inactive,inactive,inactive,inactive,inactive,inactive,inactive,inactive,inactive,inactive,–
CCOC(=O)N1CCC(CN(Cc2ccc(Cl)cc2)Cc2ccc([N+](=O)[O-])s2)C1 (centres undefined),inactive,inactive,inactive,inactive,inactive,inactive,inactive,inactive,inactive,inactive,–,–
CCCCC1CCC(c2nc(-c3ccncc3)no2)CC1 (centres undefined),inactive,inactive,inactive,inactive,inactive,inactive,inactive,inactive,inactive,inactive,inactive,–
CC(=O)O[C@@H]1CC[C@@]2(C)[C@H](CC[C@@H]3[C@@H]2C[C@H](OC(C)=O)[C@]2(C)[C@@H](C(C)=O)CC[C@@H]32)C1,inactive,inactive,inactive,inactive,inactive,inactive,inactive,inactive,inactive,inactive,inactive,–
Fc1ccc(-c2cncc(CN3CCN(c4cccc5c4OCCO5)CC3)c2)cc1,inactive,inactive,inactive,inactive,inactive,inactive,inactive,inactive,inactive,inactive,inactive,–
C[C@@H](NC(=O)[C@H](O)c1cc(F)cc(F)c1)C(=O)N[C@@H]1C(=O)N(C)c2ccccc2-c2ccccc21,inactive,inactive,inactive,inactive,inactive,inactive,inactive,inactive,inactive,inactive,inactive,–
NC(=O)c1nc(Nc2ccccc2)sc1NC(=O)C1CCCCC1,inactive,inactive,inactive,inactive,inactive,inactive,inactive,inactive,inactive,inactive,inactive,–
C[C@H](Nc1cc2c(-c3ccc4c(c3)OCO4)noc2cn1)c1ccccc1,inactive,inactive,inactive,inactive,inactive,inactive,inactive,inactive,inactive,inactive,inactive,–
C=C1C(=O)OC2C1CCC1(C)C(O)CC=C(C)C21 (centres undefined),inactive,inactive,inactive,inactive,inactive,inactive,inactive,inactive,inactive,–,inactive,inactive
C/C=C(\C)C(=O)OC1C[C@@]2(COC(C)=O)O[C@H]2/C=C\[C@@]2(C)O[C@@H]2[C@H]2OC(=O)C(COC(C)=O)=C12 (some centres undefined),inactive,inactive,inactive,inactive,inactive,inactive,inactive,inactive,inactive,inactive,inactive,–
CC1OC2OC(=O)C3(C)CC4C5(CO5)C5=CC(=O)OC(C)(C)C5=CC(=O)C4(C)C(C1=O)C23 (centres undefined),inactive,inactive,inactive,inactive,inactive,inactive,inactive,inactive,inactive,–,inactive,inactive
Nc1nc2c(cnn2CCCc2ccc(O)cc2)c2nc(-c3ccco3)nn12,inactive,inactive,inactive,inactive,inactive,inactive,inactive,inactive,inactive,inactive,inactive,–
C=C1CC[C@@H]2[C@](C)(CO)[C@H](O)CC[C@@]2(C)[C@@H]1CC(O)C1=CCOC1=O (some centres undefined),inactive,inactive,inactive,inactive,inactive,inactive,inactive,inactive,inactive,inactive,inactive,–
COCC(c1ccc(C(F)(F)F)cc1)N1CCN(C2(C)CCN(C(=O)c3c(C)ncnc3C)CC2)CC1C (centres undefined),inactive,inactive,inactive,inactive,inactive,inactive,inactive,inactive,inactive,inactive,inactive,–
CC(C)S(=O)(=O)c1ccc2nccc(Nc3ccc4scnc4c3)c2c1,inactive,inactive,inactive,inactive,inactive,inactive,inactive,inactive,inactive,–,inactive,12.6 µM (active)
O=C(N[C@H]1CCC[C@H](CO)C1)C1CCN(c2nc3cc(Cl)c(-c4ccc(Cl)cc4)cc3o2)CC1,inactive,inactive,inactive,inactive,inactive,inactive,inactive,inactive,inactive,inactive,inactive,–
COc1cc(-c2cn(C3CCc4c(F)cccc4N(CC(F)(F)F)C3=O)nn2)ccc1-n1cnc(C)c1 (centres undefined),inactive,inactive,inactive,inactive,inactive,inactive,inactive,inactive,inactive,inactive,inactive,–

SMILES,Potency (C33A),Potency (CAOV3),Potency (CASKI),Potency (Es-2),Potency (HeLa),Potency (Hek293T),Potency (JEG-3),Potency (OV90),Potency (PA-1),Potency (Tov-21-G),Potency (Tov112D),Potency (SKOV3)
COc1ccc2nccc(C(=O)CC[C@@H]3CCN(CC#Cc4cc(F)cc(F)c4F)C[C@@H]3C(=O)O)c2c1,inactive,inactive,inactive,inactive,inactive,inactive,inactive,inactive,inactive,inactive,inactive,–
CCOc1cn(-c2ccc(F)cc2C)nc1C(=O)Nc1ccc(Oc2ccnc3cc(OC)c(OC)cc23)c(F)c1,inactive,inactive,inactive,inactive,inactive,inactive,inactive,inactive,inactive,inactive,inactive,–
CC(C)Nc1nc(Nc2ccccc2)nc(-c2ccccc2)n1,inactive,inactive,inactive,inactive,inactive,inactive,inactive,inactive,inactive,inactive,inactive,–
S=C(c1ccc(-c2ccc(Cl)c(Cl)c2)o1)N1CCCCC1,inactive,inactive,inactive,inactive,inactive,inactive,inactive,inactive,inactive,inactive,inactive,–
O=C(Nc1ccccc1)c1ccc(Nc2nnc(-c3ccc(O)cc3)c3ccccc23)cc1,inactive,inactive,inactive,inactive,inactive,inactive,inactive,inactive,inactive,inactive,inactive,–
COc1ccc(S(=O)(=O)N2CCC[C@H]2C(=O)Nc2cc(C)cc(C)c2)cc1,inactive,inactive,inactive,inactive,inactive,inactive,inactive,inactive,inactive,–,inactive,inactive
O=C(NCc1ccccc1-c1ccccc1C(=O)NCCc1ccccn1)OCc1ccccc1,inactive,inactive,inactive,inactive,inactive,inactive,inactive,inactive,inactive,inactive,inactive,–
C[C@@H](c1ccc2nccn2c1)n1nnc2ncc(-c3cnn(C)c3)nc21,inactive,inactive,inactive,inactive,inactive,inactive,inactive,inactive,inactive,inactive,inactive,–
C[C@@H]1CC[C@@]23CC[C@]4(C)[C@@](C=CC5[C@@]6(C)CC[C@H](O)C(C)(C)C6CC[C@]54C)(OC2=O)C3[C@H]1C (some centres undefined),inactive,inactive,inactive,inactive,inactive,inactive,inactive,inactive,inactive,inactive,inactive,–
N#CC(CCCN1CCN(/N=C/c2cccnc2)CC1)(c1ccccc1)c1ccccc1,inactive,inactive,inactive,inactive,inactive,inactive,inactive,inactive,inactive,inactive,inactive,–
COC1CCN(c2cccc(-c3cc(NC(C)=O)nc(-n4nc(C)cc4C)n3)n2)CC1,inactive,inactive,inactive,inactive,inactive,inactive,inactive,inactive,inactive,inactive,inactive,–
C=C1C(=O)OC2CC(C)C(CCC(C)=O)=CCC12 (centres undefined),inactive,inactive,inactive,inactive,inactive,inactive,inactive,inactive,inactive,–,inactive,inactive
O=C(O)c1ccc(N2C(=O)/C(=C/c3ccc(-c4ccc([N+](=O)[O-])cc4)o3)C=C2c2ccccc2)cc1,inactive,inactive,inactive,inactive,inactive,inactive,inactive,inactive,inactive,inactive,inactive,–
CCc1ccc(-c2nc(CSCC(=O)NCCc3ccccc3)c(C)o2)cc1,inactive,inactive,inactive,inactive,inactive,inactive,inactive,inactive,inactive,inactive,inactive,–
O=S(=O)(Cc1ccccc1)Nc1ccc(-c2ccc3c(cnn3-c3ccc(F)cc3)c2)c(C(F)(F)F)c1,inactive,inactive,inactive,inactive,inactive,inactive,inactive,inactive,inactive,inactive,inactive,–
CCOc1nc(NC(=O)Cc2cc(OC)ccc2OC)cc(N)c1C#N,inactive,inactive,inactive,inactive,inactive,inactive,inactive,inactive,inactive,inactive,inactive,–
CC(C)(N)c1ncc(-c2ccc(OC(F)(F)F)cc2)[nH]1,inactive,inactive,inactive,inactive,inactive,inactive,inactive,inactive,inactive,inactive,inactive,–
